Laboratory results as given in PubChem BioAssay (EPA / NIEHS).
Records with an inconclusive call do not appear. Calls of active or inactive are those of the source. The calls were made as follows, unless noted: active = hit-call score of the fitted dose curve at least 0.9, where 1 is the maximum; inactive = score below 0.9.

Legend:
[1] = CCTE_Shafer_MEA_acute_spike_number: CCTE's Neural Acute Assay for Total Number of Spikes, Shafer Lab (AID 2284008);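 also: curve fitted for decrease in spike count so AC50 reflects inhibitors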
Procedure, shortened: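 Rat cortical cultures, DIV 13/15, 37 C. 40 min baseline rec, cpd 0.03-40 uM, 40 min post-dose rec. Band-pass 300-5000 Hz, spike threshold 8x rms; % change in spike count per well, DMSO neg ctrl, loss-of-signal fit.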

[2] = CCTE_Mundy_HCI_hN2_NOG_NeuronCount: CCTE's Neurite Outgrowth Assay in human hN2 cells for Neuron Count, Mundy Lab (AID 2284221; active = hit-call score of the fitted dose curve at least 0.9, where 1 is the maximum)
Procedure, shortened: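 Read-out is the number of betaIII-tubulin-positive neurons imaged by automated high-content analysis, with DMSO as negative control.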

[3] = UKN2_HCS_IMR90_neural_migration: University of Konstanz (UKN) Leist Lab Neural Crest Cell Migration Assay in human induced IMR90 Pluripotent Stem Cells (UKN2) (AID 2284204); settings: actives raise or lower the signal
Procedure, shortened: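 Using a 96-well stopper format with PLO/laminin/fibronectin coating, neural crest cells from iPSC migrate in cytokine-supplemented N2-S medium; after 24 h, chemicals are applied for a further 24 h, then cells are imaged after dye staining.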

[4] = IUF_NPC1b_proliferation_BrdU_72hr: Leibniz Research Institute for Environmental Medicine (IUF) 72-hour Neural Progenitor Cell Bromodeoxyuridine (BrdU) Proliferation Assay (NPC1b) (AID 2284207)
Procedure, shortened: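 Neural progenitor spheres of human fetal origin are treated for three days; BrdU added for the last 16 h is quantified by luminescence ELISA, with DMSO as baseline and EGF/FGF omission as positive control.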

[5] = IUF_NPC1a_proliferation_area_72hr: Leibniz Research Institute for Environmental Medicine (IUF) 72-hour Neural Progenitor Cell Proliferation Area Assay (NPC1a) (AID 2284208)
Procedure, shortened: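 hNPC spheres (human fetal cortex, GW 16-19), one per poly-Hema U-bottom well; EGF+FGF medium; dosed day 0, no re-dosing; 72 h, 37C, 5% CO2; phase-contrast sphere area; DMSO = baseline; minus-GF = positive ctrl.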

[6] = IUF_NPC1_viability_72hr: Viability Assessment at 72 hours in the Leibniz Research Institute for Environmental Medicine (IUF) Neural Progenitor Cell Proliferation Assay (NPC1) (AID 2284209)
Procedure, shortened: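 Spheres of primary human neural progenitors were plated singly in proliferation medium and treated for 72 h. Mitochondrial reduction of resazurin was then measured by fluorescence and analysed against DMSO controls.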

[7] = CCTE_Mundy_HCI_Cortical_Synap_Neur_Matur_BPCount: CCTE's Synaptogenesis and Neurite Maturation Assay in rat cortical cells for Branch Point Count, Mundy Lab (AID 2284211)
Procedure, shortened: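 HCI read-out of branch points from MAP2/synaptophysin/Hoechst immunofluorescence; rat cortical cultures, AraC DIV 5, dosing DIV 7, fixed DIV 12; fit in positive direction vs DMSO baseline.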

[8] = CCTE_Mundy_HCI_Cortical_NOG_NeuriteCount: CCTE's Neurite Outgrowth Assay in rat cortical cells for Neurite Count, Mundy Lab (AID 2284212);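 also: cells fixed about two days after chemical exposure began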
Procedure, shortened: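 Rat cortical primary cells; compound added 2 h post-plating, 1/10 dilution of working solution. Anti-betaIII-tubulin/AF488 ICC; ArrayScan neurite count vs DMSO.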

[9] = IUF_NPC2c_oligodendrocyte_migration_120hr: Leibniz Research Institute for Environmental Medicine (IUF) 120-hour Neural Progenitor Cell Migration Assay for Oligodendrocyte Migration (NPC2c) (AID 2284297);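 also: O4-positive oligodendrocyte migration distance divided by radial glia migration distance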
Procedure, shortened: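 hNPC spheres (GW 16-19 cortex), PDL/laminin, DMEM/F12 3:1 + 1% N2, 37C. Dosing day 0–5, half feed day 3, DMSO ≤0.1%. Fixed 120 h; O4 ICC + Hoechst, HCI. Readout: mean oligodendrocyte distance from sphere edge / radial glia distance.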

[10] = IUF_NPC2a_radial_glia_migration_120hr: Leibniz Research Institute for Environmental Medicine (IUF) 120-hour Neural Progenitor Cell Migration Assay for Radial Glia Migration (NPC2a) (AID 2284298)
Procedure, shortened: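 Hoechst-stained nuclei imaged at 120 h; algorithm maps sphere core by densest nuclei, sets migration edge at density threshold, gives radial glia migration distance (um) per well vs DMSO. hNPC spheres (0.3 mm), PDL/laminin, DMEM/F12 3:1 + 1% N2.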

[11] = IUF_NPC2a_radial_glia_migration_72hr: Leibniz Research Institute for Environmental Medicine (IUF) 72-hour Neural Progenitor Cell Migration Assay for Radial Glia Migration (NPC2a) (AID 2284299)
Procedure, shortened: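 Single 0.3 mm neurospheres were plated per well in N2 differentiation medium and exposed from the start of differentiation. After 72 hours, brightfield images were taken and radial glia migration from the sphere core edge was measured manually in four directions, averaged per well.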

[12] = IUF_NPC2b_neuronal_migration_120hr: Leibniz Research Institute for Environmental Medicine (IUF) 120-hour Neural Progenitor Cell Migration Assay for Neuron Migration (NPC2b) (AID 2284300)
Procedure, shortened: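 hNPC spheres, PDL/laminin, DMEM:F12 3:1 + 1% N2, 37C/5% CO2; 7 concentrations + solvent control (DMSO ≤0.1%), 5 d exposure, half-feed day 3. Fix 120 h, TUBB3 ICC, HCI: mean neuron migration distance ÷ glia distance.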

[13] = IUF_NPC3_neuronal_differentiation_120hr: Leibniz Research Institute for Environmental Medicine (IUF) 120-hour Neuronal Differentiation Assay (NPC3) (AID 2284301)
Procedure, shortened: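 Neuronal differentiation of primary human neural progenitors measured by high-content imaging: percent TUBB3+ of Hoechst+ nuclei within migrated area at 120 h, seven-point serial dilution plus solvent control, gain or loss relative to DMSO.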

[14] = IUF_NPC4_neurite_length_120hr: Leibniz Research Institute for Environmental Medicine (IUF) 120-hour Neuronal Morphology Assay for Neurite Length (NPC4) (AID 2284302)
Procedure, shortened: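 Neurons from differentiating human fetal neural progenitor spheres are scored for average neurite length after five days of compound exposure. Fitting uses DMSO as negative control.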

[15] = IUF_NPC5_oligodendrocyte_differentiation_120hr: Leibniz Research Institute for Environmental Medicine (IUF) 120-hour Oligodendrocyte Differentiation Assay (NPC5) (AID 2284304; active = hit-call score of the fitted dose curve at least 0.9, where 1 is the maximum;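 also: primary human fetal neural progenitor spheres plated to migrate and differentiate; share of O4-positive cells among Hoechst nuclei found by CNN image analysis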)
Procedure, shortened: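 hNPC spheres, fetal cortex GW 16-19; PDL/laminin, DMEM:F12 3:1 + 1% N2, 37C/5% CO2; 7 concentrations + solvent control, 5 d exposure, half-change day 3. Readout: %O4+ of Hoechst+ nuclei in migration area, CNN classification; DMSO baseline.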

[16] = IUF_NPC2-5_cytotoxicity_72hr: Cytotoxicity Assessment at 72 hours in the Leibniz Research Institute for Environmental Medicine (IUF) Neural Progenitor Cell Migration and Differentiation Assay for Cytotoxicity (NPC2-5) (AID 2284306; active = hit-call score of the fitted dose curve at least 0.9, where 1 is the maximum;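 also: LDH release into supernatant measured by resorufin fluorescence marking membrane damage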)
Procedure, shortened: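 Primary human neural progenitor spheres migrate and differentiate on laminin. Compound is present from the start of differentiation, with DMSO kept at or below 0.1%. At 72 h, supernatant LDH is quantified fluorometrically, with values fitted in the positive direction.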

[17] = IUF_NPC2-5_cytotoxicity_120hr: Cytotoxicity Assessment at 120 hours in the Leibniz Research Institute for Environmental Medicine (IUF) Neural Progenitor Cell Migration and Differentiation Assay (NPC2-5) (AID 2284307; active = hit-call score of the fitted dose curve at least 0.9, where 1 is the maximum;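 as to AC50: LDH released into supernatant as membrane damage marker via resorufin fluorescence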)
Procedure, shortened: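 hNPC spheres on PDL/laminin, N2 medium, 37C; 7 concs + solvent control, DMSO ≤0.1%; 5-day exposure, half medium changed day 3. LDH in supernatant at 120 h, resazurin→resorufin fluorescence, gain-of-signal.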

[18] = IUF_NPC2-5_cell_number_120hr: Cell Number Assessment at 120 hours in the Leibniz Research Institute for Environmental Medicine (IUF) Neural Progenitor Cell Migration and Differentiation Assay (NPC2-5) (AID 2284308);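 also: count of Hoechst-stained nuclei in migration zone around plated human neural progenitor spheres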
Procedure, shortened: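 Hoechst-stained nuclei within the migration area were counted by automated high content imaging after 120 h. Single hNPC spheres differentiated on poly-D-lysine/laminin in DMEM/F12 (3:1) with 1% N2, compound present throughout, DMSO ≤0.1%.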

[19] = IUF_NPC2-5_viability_120hr: Viability Assessment at 120 hours in the Leibniz Research Institute for Environmental Medicine (IUF) Neural Progenitor Cell Migration and Differentiation Assay (NPC2-5) (AID 2284312)
Procedure, shortened: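 Human fetal (GW 16-19) neural progenitor spheres of 0.3 mm were plated on poly-D-lysine/laminin in N2 differentiation medium and exposed from day 0 for 120 h, with half-medium refresh at day 3. Viability was read as alamar blue resazurin-to-resorufin fluorescence against DMSO.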

[20] = IUF_NPC1_cytotoxicity_72hr: Cytotoxicity Assessment at 72 hours in the Leibniz Research Institute for Environmental Medicine (IUF) Neural Progenitor Cell Proliferation Assay (NPC1) (AID 2284332; active = hit-call score of the fitted dose curve at least 0.9, where 1 is the maximum;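 also: rising LDH signal means more cytotoxicity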)
Procedure, shortened: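 Membrane-integrity loss is scored from LDH released into the medium, detected as resorufin fluorescence, with activity fitted upward relative to baseline. Test material stays on human fetal-derived progenitor spheres for 72 h.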

Measured: AC50

CN(C)C(=O)C(CCN1CCC(O)(c2ccc(Cl)cc2)CC1)(c1ccccc1)c1ccccc1
active: [1] 0.291 µM | [2] 13.9 µM

Cc1c(O)cccc1C(=O)N[C@@H](CSc1ccccc1)[C@H](O)CN1C[C@H]2CCCC[C@H]2C[C@H]1C(=O)NC(C)(C)C
active: [4] 8 µM | [5] 25 µM | [6] 14 µM | [7] 4.72 µM | [8] 33.8 µM | [9] 12.7 µM | [10] 8.08 µM | [11] 13.4 µM | [12] 19.9 µM | [13] 7.87 µM | [14] 7.21 µM | [15] 0.596 µM | [16] 14.5 µM | [17] 9.82 µM | [18] 8.12 µM | [19] 7.38 µM
inactive: [3] | [20]

CC1(C)S[C@@H]2[C@H](NC(=O)[C@H](N)c3ccc(O)cc3)C(=O)N2[C@H]1C(=O)O
not listed: [1] | [2] | [3] | [7] | [8]
inactive: all other assays above
